Screens from PubChem.
Only some compounds are listed: those with a hit (about 19% of all), similar ones and a draw of the others.
IL1B secr inh = qHTS for Inhibitors of Inflammasome Signaling: IL-1-beta AlphaLISA Primary Screen | AID 743279, 2014 | THP-1 LPS/ATP IL-1B secretion, AlphaLISA, 16 h; hits give low values | activity change, % at 57.5 µM | actives 4.7% (n = 360,000); in the data active = activity change below about -50%; inconclusive = mostly about -30% to -49%
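Secreted IL-1B measured by AlphaLISA bead assay after 16 h compound exposure of THP-1 cells; compounds (final up to 57.5 uM) added 1 h before LPS (250 ng/mL) and ATP (1.25 mM) stimulation; lower signal means less secretion.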
DT40 TDP1 CPT = qHTS for Inhibitors of human tyrosyl-DNA phosphodiesterase 1 (TDP1): qHTS in cells in presence of CPT; chicken DT40 Tdp1-/-;hTDP1 cells + 20 nM CPT, ATP luminescence, 48 h; Potency, µM (top dose mostly 46.2 µM), for inactives: at the highest dose activity change, negative = growth inhibition, most hits filed as inhibitors; actives 12% (n = 420,000); AID 686979, 2013; also: potency is read from the fitted curve at half-maximal effect; nearly all actives have a fitted effect of over 55% in size
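Cell growth measured by CellTiter-Glo luminescence after a minimum 48 h, 37 C compound exposure with 20 nM CPT in Tdp1-knockout DT40 cells stably expressing hTDP1, seeded 400/well; qHTS titration format.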
uPA surface inh = qHTS for Inhibitors of Cell Surface uPA Generation; cell surface uPA generation assay, qHTS; actives 0.31% (n = 330,000); Potency, µM (doses to about 38.3 µM), for inactives: at the top dose activity change, negative = inhibition, most hits filed as inhibitors; active = well fitted inhibition curve with a large enough effect; inconclusive = small, poorly fitted or top-dose-only effect; inactive = no such curve, though single readings can be large or run the other way; tested in mouse RAW 264.7 cells; also: potency is read from the fitted curve at half-maximal effect; nearly all actives have a fitted effect of over 55% in size
TDP1 cell noCPT = qHTS for Inhibitors of human tyrosyl-DNA phosphodiesterase 1 (TDP1): qHTS in cells in absence of CPT; actives 15% (n = 420,000); DT40 Tdp1-/- hTDP1 cells, no CPT, ATP luminescence, 48 h; Potency, µM (doses to about 46.2 µM), for the others: at the highest dose activity change, negative = growth inhibition, hits mostly inhibitors; also: potency is read from the fitted curve at half-maximal effect; nearly all actives have a fitted effect of over 55% in size
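Growth kinetics read by CellTiter-Glo luminescence after ≥48 hr at 37 °C. Cells: DT40 Tdp1-/- stably carrying human TDP1, 400 per well, compound exposure in the absence of CPT (DMSO vehicle).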
HT1080-NT tox = qHTS for induction of synthetic lethality in tumor cells producing 2HG: qHTS for the HT-1080-NT fibrosarcoma cell line. HT-1080-NT fibrosarcoma viability, CellTiter-Glo ATP luminescence, 48 h. Potency, µM (top dose mostly 46.1 µM), without a hit: at the top dose activity, negative = less viability, actives largely listed as cytotoxic. actives 1.6% (n = 360,000);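 also: NT is the 2HG producing partner of a matched IDH1 knockdown line; potency is read from the fitted curve at half-maximal effect; 0% = DMSO-treated cells and -100% = media-only wells without cells; nearly all actives have a fitted effect of over 55% in size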
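HT-1080-NT fibrosarcoma cells (2HG-overproducing), 750 cells/well in RPMI with 5% FBS, dosed after 2 h and incubated 48 h at 37C. CellTiter-Glo luminescence normalized to DMSO and no-cell wells; concentration-response curves fitted and classed.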
HT1080 IDH1KD tx = qHTS for induction of synthetic lethality in tumor cells producing 2HG: qHTS for the HT-1080-IDH1KD cell line. actives 2% (n = 360,000). Potency, µM (doses to about 46.1 µM), without a hit: at the top dose activity, negative = toxicity, usual class: cytotoxic. HT-1080 IDH1 knockdown viability, ATP luminescence, 48 h;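 also: potency is read from the fitted curve at half-maximal effect; 0% = DMSO wells and -100% = cell-free medium wells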
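% activity derives from luminescence (CellTiter-Glo), normalised to DMSO and no-cell wells. HT-1080-IDH1KD cells, 750/well, had 48 h compound exposure at 37 °C.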
* = called active by the depositor; ? = inconclusive; . = no result shown; ! = a repeat was not active; [ ] = another dose, or the depositor's remark. Unless noted, calls follow the shape of the dose curve; as a rule, active = well fitted curve in the direction sought with a large enough effect; inconclusive = small, poorly fitted or top-dose-only effect, or another doubt; inactive = no such curve, though single readings can be large; an effect the other way counts as inactive or inconclusive. Unless noted, % is scaled to controls: 0 for no effect and ±100 for the full control effect.

SMILES	IL1B secr inh	DT40 TDP1 CPT	uPA surface inh	TDP1 cell noCPT	HT1080-NT tox	HT1080 IDH1KD tx
O=c1n(Cc2ccc(F)cc2Cl)c2ccccc2c2nc(-c3ccccc3)nn12	.	-4%	.	0%	.	.
CCOc1ccc(OCC)c(NC(=O)C2CCCN(c3nc(C)cc(C)n3)C2)c1 (centres undefined)	17	23µM*	.	21µM*	12%[9.24 µM]	?
COc1ccc(CNc2ccc3c(c2)ncn3C)cc1OC	34	?	-13%	?	16µM*	16µM*
CCOC(=O)[C@]12CCC=C1N(Cc1ccc3c(c1)OCO3)C(=O)[C@H](CC(=O)NCc1ccc(C)o1)C2	0	?	.	23µM*	-17%	-20%
CCCOc1ccc(C2CC(=O)Nc3c2c(C)nn3-c2nncc(-c3cccc(OC)c3)n2)cc1OC (centres undefined)	.	3%	.	-7%	.	.
C=CCc1cccc(Cl)c1OCCCNC1CCCC1	-28	23µM*	-28%	18µM*	-27%	-10%
Cc1cccc(CC2S/C(=N/c3ccccn3)NC2=O)c1 (centres undefined)	16	?	-1%	?	?	?
CCN(CC(=O)Nc1ccc(OC)cc1)CC(=O)Nc1cccc(S(=O)(=O)N2CCOCC2)c1	-7	-26%	.	?	-1%	-1%
Cc1ccccc1NC(=O)/C(C#N)=C\c1cn(CC(=O)O)c2ccccc12	-12	3%	1%	-8%	15%	11%
CC1(C(=O)Nc2cnc3ccccc3c2)CCN1C(=O)CC(c1ccccc1)c1ccccc1 (centres undefined)	-6	?	.	16µM*	3%	1%
O=C(NN=Cc1cc([N+](=O)[O-])ccc1O)c1cccc2ccccc12	65	7.3µM*	-9%	7.3µM*	?	6.5µM*
Cc1ccc(N2C(=O)C(CN3CCCCC3)C2c2ccccc2)cc1 (centres undefined)	1	?	.	18µM*	0%	-6%
CCCN(CCC)C(=O)c1nn(C)c2c1CSc1ccccc1-2	.	18µM*	.	?	.	.
Cc1nc2cc(C(F)(F)F)ccc2n1CCNc1nc(-c2ccc(F)cc2)cs1	12	?	8%	?	8%	0%
CCc1nc2oc3cc(OC)ccc3c(=O)c2c(=O)n1Cc1ccco1	-6	-8%	-1%	-28%	7%	-1%
CNC(=O)/C(C#N)=C/c1c(N2CCN(c3cccc(Cl)c3)CC2)nc2c(C)cccn2c1=O	-66*	?	-2%	12µM*	15%	0%
O=C(NCc1cccc(F)c1)C1CCN(c2nn3cc(-c4ccc(F)cc4)nc3s2)CC1	.	-26%	.	?	.	.
O=C(CSc1cccc[n+]1[O-])c1ccc(Cl)s1	-8	0.73µM*	1%	1.3µM*	?	?
COc1cc2c(cc1OC)C(COc1ccc(F)cc1)NCC2 (centres undefined)	-8	?	7%	?	-8%	3%
COc1ccc(OC)c(C=C2CCc3ccccc3C2=O)c1	-2	21µM*	.	?	?	?
O=C(Nc1ccc(C(F)(F)F)cc1)c1cc(S(=O)(=O)N2CCCc3ccccc32)ccc1F	.	7.3µM*	.	10µM*	.	.
CC1=Nc2cc(C(=O)N3CCCC3)ccc2Sc2ccc(C)cc21	2	4%	-1%	?	4%	-1%
